Source: PubChem BioAssay AID602410 (Johns Hopkins Ion Channel Center, 2012)
The whole screen tested about 340,000 compounds, of which about 2,800 (0.82%) were called active.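 How the source made its calls: active means B-score under library mean minus 4 SD, starting fluorescence ratio at most library mean plus 5 SD; inactive means the rest.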 The full list was thinned out, with actives kept by preference.

The compounds below were run against Potassium channel subfamily K member 3 (Homo sapiens) (UniProt O14649) (assay: human KCNK3 channel inhibitors, primary screen, CHO cells, FluxOR thallium flux, B-score (AID 602410;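 on B-score: more negative B-score means stronger inhibition of thallium flux through KCNK3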)). Details: FluxOR fluorescence, at 10 µM; hits give low values.
Sequence of Potassium channel subfamily K member 3 (Homo sapiens) (O14649 whole entry, looked up): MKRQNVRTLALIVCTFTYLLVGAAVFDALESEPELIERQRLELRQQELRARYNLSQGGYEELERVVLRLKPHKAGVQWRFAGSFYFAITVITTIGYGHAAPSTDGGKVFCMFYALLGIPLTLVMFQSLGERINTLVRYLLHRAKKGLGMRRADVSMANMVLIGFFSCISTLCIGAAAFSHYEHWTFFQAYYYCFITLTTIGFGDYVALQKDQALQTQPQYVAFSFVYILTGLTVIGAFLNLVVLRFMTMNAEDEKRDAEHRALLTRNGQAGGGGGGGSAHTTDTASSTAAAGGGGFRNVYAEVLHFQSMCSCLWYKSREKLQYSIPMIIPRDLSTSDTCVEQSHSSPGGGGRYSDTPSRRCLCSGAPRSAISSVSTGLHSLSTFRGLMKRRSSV

B-score, active:
COc1ccccc1N1CCN(c2ncnc3sc(C)c(-c4ccccc4)c23)CC1 -14.3
CCCOc1ccc2c3c(c(=O)oc2c1OCCC)CCC3 -11.4
CCCC(=O)Nc1ccc(Cl)c(NC(=O)c2ccc(Br)o2)c1 -9.33
CCOC(=O)CSc1nc2c(sc(=S)n2CCc2ccccc2)c(=O)n1Cc1ccco1 -9.18
Cc1cccc(NC(=O)c2sc3nc4c(c(-c5ccco5)c3c2N)CCC4)c1 -11.4
O=C(Nc1ccccc1N1CCCC1)c1ccc2ccccc2c1 -8.97
O=C(/C=C/NNC(=O)c1cccc(Br)c1)c1ccccc1 -9.94
COc1ccc([N+](=O)[O-])cc1-c1nc2ccccc2nc1-c1ccccc1 -12
COc1cccc(NC(=O)CN(C)C(=O)/C=C/c2cn(-c3ccccc3)nc2-c2cccs2)c1 -10.7
CCCCC(=O)Nc1ccccc1N1CCN(c2ccc(F)cc2)CC1 -9.06
OC(CN=c1sc2ccccc2n1CC(O)COc1ccccc1)COc1ccccc1 (stereo not drawn) -12.6
O=C(Nc1ccccc1)O/N=C1\CCCCC1c1ccc([N+](=O)[O-])cc1[N+](=O)[O-] (stereo not drawn) -9.88
CCCCCC(O)c1cccc(OCc2ccc3ccccc3n2)c1 (stereo not drawn) -9.81

B-score, inactive:
COc1ccc(CNC(=O)CNC(=O)c2sc3ccccc3c2Cl)cc1OC
CCC(C)Sc1nc2c(c(=O)[nH]c(=O)n2C)n1CC(O)COc1cccc2ccccc12 (stereo not drawn)
Cc1nnc(C)c2c(C)n(N)c(C)c12
COc1ccc2c(Cl)c(C(=O)NCc3ccco3)sc2c1
CC(CC(=O)O)CC(=O)NNC(=O)c1cccc(Br)c1 (stereo not drawn)
O=S(=O)(O)CCN1CCOCC1
CC(=O)OCC(=O)C1(O)CCC2C3CC(C)C4=CC(=O)CCC4(C)C3C(O)CC21C (stereo not drawn)
O=S(=O)(c1cccc(-c2cn3ccccc3n2)c1)N1CCCC1
COCc1cc(C(C)=O)ccc1OC
CCOc1ccc2[nH]c(=O)c(CN(Cc3nnnn3Cc3ccccc3)CC3CCCO3)cc2c1 (stereo not drawn)
Cc1ccc(NC(=O)COc2ccc(-n3ccnc3)cc2)cc1Cl
CSc1cccc(NC(=S)N(Cc2ccccc2)Cc2ccccn2)c1
Cc1ccc(C(=O)OCC(=O)NC(=O)Cc2ccccc2)c(O)c1
Cc1cc(C)c(C#N)c(SCc2ccccc2C(=O)O)n1
CN(CC(=O)Nc1ccc(F)cc1)CC(=O)Nc1ccc(Cl)c(S(=O)(=O)N2CCOCC2)c1
C=CCn1c(SCc2ccc(C(=O)NCCO)cc2)nc2ccccc2c1=O
CCC(CC)C(=O)Nc1cc(C(=O)OC)cc(C(=O)OC)c1
CCN1CCN(C(=O)Cn2nc(C)n3c(cc4c(OC)cccc43)c2=O)CC1
Cn1ccnc1-c1nnn(-c2ccc(F)cc2)n1
CCC(C)(C)NC(=O)C(c1ccc(O)cc1)N(Cc1ccco1)C(=O)CCC(=O)Nc1ccccn1 (stereo not drawn)
O=C(Nc1ccncc1)Nc1ccc(F)cc1
CCc1ccccc1NC(=O)NCCN1CCCCC1
CC(=O)N1CC[n+]2c(-c3ccc([N+](=O)[O-])cc3)csc21
CC(C)OCCCNC(=O)c1ccc(C2SCC(=O)N2Cc2ccco2)cc1 (stereo not drawn)
O=C(COC(=O)Cn1[nH]c(=O)c2ccccc2c1=O)Nc1ncc(Cl)cc1Cl
CC(Nc1nc(N2CCOCC2)nc2ccccc12)c1ccccc1 (stereo not drawn)
O=C(O)c1ccccc1C(=O)NC1=NN(c2ccccc2)CC1
COc1ccc(S(=O)(=O)N(C)CC(=O)NCCCN2CCOCC2)cc1Cl
CCC(C)C(=O)Nc1ccccc1N1CCN(c2ccc(F)cc2)CC1 (stereo not drawn)
CCCCCCCC(=O)NC(Nc1ccccc1OC)C(Cl)(Cl)Cl (stereo not drawn)
CC(C)Oc1ccc(C2NC(=O)NC2=O)cc1 (stereo not drawn)
COc1ccc(C(=O)CSc2nnnn2C)c(OC)c1
O=C(N/N=C/c1cccc(O)c1)c1cc2c(ccc3ccccc32)o1
CC(C)c1ccc(OCC(O)Cn2cnc3ccccc32)cc1 (stereo not drawn)
COc1ccc(S(=O)(=O)c2c[nH]c(=S)[nH]c2=O)cc1Cl
Cc1noc(C)c1S(=O)(=O)N(CC(=O)Nc1ccc2c(c1)OCCO2)c1ccc(C(C)C)cc1
C/C(CC(C)C)=N\Oc1nc(C)cc(C)n1
CC(C)N(Cc1ccccc1)C(=O)COC(=O)c1cnccn1
O=C(Nc1ccccc1-c1ccccc1)c1cccs1
CCc1nnc(NC(=O)c2cc(S(=O)(=O)N3CCCCC3)ccc2C)s1
N/C(=N\OC(=O)CCn1cccc(C(F)(F)F)c1=O)c1ccc(OC(F)(F)F)cc1
CN1CCN(C(=O)/C(=C\c2cccs2)NC(=O)c2cccs2)CC1
COc1ccc(N2CCN(CCNC(=O)Nc3cc(Cl)ccc3Cl)CC2)cc1
Cc1ccccc1NC(=O)CSc1nc2ccc(Nc3nc(N4CCOCC4)nc(N4CCOCC4)n3)cc2s1
O=C(Cn1nc(CNc2ccc(Cl)cc2)[n+]2c1CCCCC2)c1ccc(Cl)cc1
Cc1nc2cccnc2nc1C
COc1ccc(N(CC(=O)Nc2cc(OC)ccc2OC)S(=O)(=O)c2c(C)noc2C)cc1
Cc1ccc(S(=O)(=O)NNC(=S)NC(C)(C)C)cc1
Cc1cccc(C)c1N1CCN(S(=O)(=O)N2CCOCC2)CC1
CCOC(=O)c1cccc(NC(=O)C2CCN(c3ncnc4c3nc3n4CCCCC3)CC2)c1
Cc1ccc(F)c(NC(=O)CCOc2ccccc2C)c1
Cc1ccc(S(=O)(=O)N(CC(O)CN2C(=O)NC(C)(C)C2=O)c2cccc([N+](=O)[O-])c2)cc1 (stereo not drawn)
Cc1cccc(-c2c(NC(=O)c3ccco3)oc3ccc(Cl)cc3c2=O)c1
CNc1ccc([N+](=O)[O-])cc1C(=O)O
C=CCNC(=O)c1ccccc1NC(=O)c1ccc(Cl)c(S(=O)(=O)Nc2cccc(C)c2C)c1
